Laboratory results taken from the supplement of paper PMC10849652.
The full data set covers some 7,900 targets. This sample favours those with a hit. About 0.6% of all pairs of compound and target were hits. Unmarked numbers belong to inactive results.

Assays:
Assay in all cases: log2 fold change, soluble protein after heating vs DMSO (PISA); higher = thermal stabilisation; K562 cells, 10 uM, 30 min; active = over 0.2 and 3.5 SD of the protein, either way, in both replicates (recomputed)
saracatinib = compound: CN1CCN(CCOc2cc(OC3CCOCC3)c3c(Nc4c(Cl)ccc5c4OCO5)ncnc3c2)CC1 [saracatinib]
How it was run: (§1)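 K562 cells at 2×10^6 cells/mL were treated for 30 min with 10 μM compound, and aliquots were heated for 3 min over 48°C-58°C before pooling. Extraction used PBS with 0.5% NP-40 at 4°C, and soluble protein was the supernatant after 21,000xg for 90 min, measured by TMTpro 16plex LC-MS/MS with channel sums equalised. Thermal stability values, relative to control samples and from duplicates, are log2 fold changes.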

sotrastaurin = compound: CN1CCN(c2nc(C3=C(c4c[nH]c5ccccc45)C(=O)NC3=O)c3ccccc3n2)CC1 [sotrastaurin]
How it was run: as §1

alvocidib = compound: CN1CC[C@H](c2c(O)cc(O)c3c(=O)cc(-c4ccccc4Cl)oc23)[C@H](O)C1 [alvocidib]
How it was run: as §1

Tubastatin A = compound: CN1CCc2c(c3ccccc3n2Cc2ccc(C(=O)NO)cc2)C1 [Tubastatin A]
How it was run: as §1

[1] = compound: CNC(=O)C1=CC=CC=C1NC2=NC(=NC=C2Cl)NC3=C(C=C(C=C3)N4CCOCC4)OC
How it was run: as §1

defactinib = compound: CNC(=O)c1ccc(Nc2ncc(C(F)(F)F)c(NCc3nccnc3N(C)S(C)(=O)=O)n2)cc1 [defactinib]
How it was run: as §1

rucaparib = compound: CNCc1ccc(-c2[nH]c3cc(F)cc4c3c2CCNC4=O)cc1 [rucaparib]
How it was run: as §1

[2] = compound: CNc1nc(-c2ccc3c(N)n[nH]c3c2)cc(N2C[C@@H](C(=O)NC3CCCCC3)CC[C@H]2C)n1
How it was run: as §1

encorafenib = compound: COC(=O)N[C@@H](C)CNc1nccc(-c2cn(C(C)C)nc2-c2cc(Cl)cc(NS(C)(=O)=O)c2F)n1 [encorafenib]
How it was run: as §1

[3] = compound: COC(=O)[C@H](CCSC)NC(=O)C1=C(C=C(C=C1)NC[C@H](CS)N)C2=CC=CC=C2
How it was run: as §1

[4] = compound: COC1=CC=C(C=C1)CN2C=CC3=C2C=C(C=C3)C(=O)NO
How it was run: as §1

filanesib = compound: CON(C)C(=O)N1N=C(c2cc(F)ccc2F)S[C@@]1(CCCN)c1ccccc1 [filanesib]
How it was run: as §1

zotarolimus = compound: CO[C@H]1C[C@@H]2CC[C@@H](C)[C@@](O)(O2)C(=O)C(=O)N2CCCC[C@H]2C(=O)O[C@H]([C@H](C)C[C@@H]2CC[C@H](n3cnnn3)[C@H](OC)C2)CC(=O)[C@H](C)/C=C(\C)[C@@H](O)[C@@H](OC)C(=O)[C@H](C)C[C@H](C)/C=C/C=C/C=C/1C [zotarolimus]
How it was run: as §1

idasanutlin = compound: COc1cc(C(=O)O)ccc1NC(=O)[C@@H]1N[C@@H](CC(C)(C)C)[C@](C#N)(c2ccc(Cl)cc2F)[C@H]1c1cccc(Cl)c1F [idasanutlin]
How it was run: as §1

alisertib = compound: COc1cc(Nc2ncc3c(n2)-c2ccc(Cl)cc2C(c2c(F)cccc2OC)=NC3)ccc1C(=O)O [alisertib]
How it was run: as §1

[5] = compound: COc1cc2nc(-c3cc(F)ccc3O)nc(N[C@@H]3CNC[C@H]3C(C)(C)O)c2cc1OC
How it was run: as §1

gefitinib = compound: COc1cc2ncnc(Nc3ccc(F)c(Cl)c3)c2cc1OCCCN1CCOCC1 [gefitinib]
How it was run: as §1

[6] = compound: COc1cccc2cc(-c3nc([C@H]4CC[C@H](C(=O)O)CC4)n4ncnc(N)c34)[nH]c12
How it was run: as §1

lapatinib = compound: CS(=O)(=O)CCNCc1ccc(-c2ccc3ncnc(Nc4ccc(OCc5cccc(F)c5)c(Cl)c4)c3c2)o1 [lapatinib]
How it was run: as §1

pictilisib = compound: CS(=O)(=O)N1CCN(Cc2cc3nc(-c4cccc5[nH]ncc45)nc(N4CCOCC4)c3s2)CC1 [pictilisib]
How it was run: as §1

UniProt P51687, sequence (P51687 whole entry, looked up): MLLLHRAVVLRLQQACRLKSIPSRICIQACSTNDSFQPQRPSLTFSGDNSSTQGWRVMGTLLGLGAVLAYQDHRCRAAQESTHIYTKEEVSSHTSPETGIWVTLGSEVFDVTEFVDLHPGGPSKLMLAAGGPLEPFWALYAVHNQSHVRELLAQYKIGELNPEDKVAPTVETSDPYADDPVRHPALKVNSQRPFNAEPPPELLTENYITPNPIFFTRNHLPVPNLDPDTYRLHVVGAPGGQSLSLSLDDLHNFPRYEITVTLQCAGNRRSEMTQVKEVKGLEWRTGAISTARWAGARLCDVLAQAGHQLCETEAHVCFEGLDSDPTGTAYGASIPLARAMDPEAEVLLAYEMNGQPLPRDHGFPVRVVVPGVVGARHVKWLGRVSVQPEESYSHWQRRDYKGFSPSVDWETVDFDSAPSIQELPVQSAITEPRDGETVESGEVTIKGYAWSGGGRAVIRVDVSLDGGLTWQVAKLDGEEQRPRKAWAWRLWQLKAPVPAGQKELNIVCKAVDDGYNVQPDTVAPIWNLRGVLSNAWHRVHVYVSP
UniProt Q15526, sequence (Q15526 whole entry, looked up): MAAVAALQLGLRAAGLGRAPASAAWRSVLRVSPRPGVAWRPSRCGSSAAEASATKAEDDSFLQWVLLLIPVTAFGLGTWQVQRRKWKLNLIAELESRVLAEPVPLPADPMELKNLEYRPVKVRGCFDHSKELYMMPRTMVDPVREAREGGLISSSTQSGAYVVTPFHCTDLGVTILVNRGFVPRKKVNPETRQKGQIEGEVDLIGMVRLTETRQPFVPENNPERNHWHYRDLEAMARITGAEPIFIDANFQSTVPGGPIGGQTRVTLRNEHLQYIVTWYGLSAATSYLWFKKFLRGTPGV
UniProt Q9NYB0, sequence (Q9NYB0 whole entry, looked up): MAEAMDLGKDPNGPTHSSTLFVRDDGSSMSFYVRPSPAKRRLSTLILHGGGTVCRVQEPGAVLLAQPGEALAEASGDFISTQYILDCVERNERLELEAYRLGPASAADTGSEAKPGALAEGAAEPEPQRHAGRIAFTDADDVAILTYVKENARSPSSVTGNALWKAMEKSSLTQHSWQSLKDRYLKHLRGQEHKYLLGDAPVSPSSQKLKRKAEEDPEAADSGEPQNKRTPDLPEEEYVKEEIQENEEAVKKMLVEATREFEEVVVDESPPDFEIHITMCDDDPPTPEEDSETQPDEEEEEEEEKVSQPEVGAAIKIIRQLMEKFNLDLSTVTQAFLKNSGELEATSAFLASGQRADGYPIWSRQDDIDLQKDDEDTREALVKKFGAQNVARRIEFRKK
UniProt Q9BZJ4, sequence (Q9BZJ4 whole entry, looked up): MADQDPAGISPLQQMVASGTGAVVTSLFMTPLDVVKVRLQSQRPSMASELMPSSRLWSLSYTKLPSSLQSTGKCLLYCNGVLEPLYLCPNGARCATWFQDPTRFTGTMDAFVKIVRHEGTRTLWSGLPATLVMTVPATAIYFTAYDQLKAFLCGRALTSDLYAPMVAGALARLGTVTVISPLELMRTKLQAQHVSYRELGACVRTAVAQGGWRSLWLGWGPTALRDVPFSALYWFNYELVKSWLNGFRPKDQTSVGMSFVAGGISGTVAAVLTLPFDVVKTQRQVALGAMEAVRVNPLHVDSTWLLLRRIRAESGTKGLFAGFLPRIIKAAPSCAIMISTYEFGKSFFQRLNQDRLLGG
UniProt P62072, sequence (P62072 whole entry, looked up): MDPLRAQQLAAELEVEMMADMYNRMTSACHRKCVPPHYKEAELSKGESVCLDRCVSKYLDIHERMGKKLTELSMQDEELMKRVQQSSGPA
UniProt Q13596, sequence (Q13596 whole entry, looked up): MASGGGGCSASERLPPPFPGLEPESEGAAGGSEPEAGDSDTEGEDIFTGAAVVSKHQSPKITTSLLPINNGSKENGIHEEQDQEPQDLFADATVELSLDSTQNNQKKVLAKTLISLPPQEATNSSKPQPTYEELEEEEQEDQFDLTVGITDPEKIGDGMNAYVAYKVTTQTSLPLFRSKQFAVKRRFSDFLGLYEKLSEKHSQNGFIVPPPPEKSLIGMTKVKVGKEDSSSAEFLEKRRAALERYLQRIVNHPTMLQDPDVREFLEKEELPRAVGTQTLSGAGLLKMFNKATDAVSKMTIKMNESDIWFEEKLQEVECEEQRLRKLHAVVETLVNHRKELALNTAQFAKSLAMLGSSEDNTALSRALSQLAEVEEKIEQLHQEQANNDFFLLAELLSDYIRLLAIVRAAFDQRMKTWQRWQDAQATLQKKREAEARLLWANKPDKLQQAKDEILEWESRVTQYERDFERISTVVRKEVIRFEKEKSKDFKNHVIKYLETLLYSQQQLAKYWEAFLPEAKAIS
UniProt O94901, sequence (O94901 whole entry, looked up): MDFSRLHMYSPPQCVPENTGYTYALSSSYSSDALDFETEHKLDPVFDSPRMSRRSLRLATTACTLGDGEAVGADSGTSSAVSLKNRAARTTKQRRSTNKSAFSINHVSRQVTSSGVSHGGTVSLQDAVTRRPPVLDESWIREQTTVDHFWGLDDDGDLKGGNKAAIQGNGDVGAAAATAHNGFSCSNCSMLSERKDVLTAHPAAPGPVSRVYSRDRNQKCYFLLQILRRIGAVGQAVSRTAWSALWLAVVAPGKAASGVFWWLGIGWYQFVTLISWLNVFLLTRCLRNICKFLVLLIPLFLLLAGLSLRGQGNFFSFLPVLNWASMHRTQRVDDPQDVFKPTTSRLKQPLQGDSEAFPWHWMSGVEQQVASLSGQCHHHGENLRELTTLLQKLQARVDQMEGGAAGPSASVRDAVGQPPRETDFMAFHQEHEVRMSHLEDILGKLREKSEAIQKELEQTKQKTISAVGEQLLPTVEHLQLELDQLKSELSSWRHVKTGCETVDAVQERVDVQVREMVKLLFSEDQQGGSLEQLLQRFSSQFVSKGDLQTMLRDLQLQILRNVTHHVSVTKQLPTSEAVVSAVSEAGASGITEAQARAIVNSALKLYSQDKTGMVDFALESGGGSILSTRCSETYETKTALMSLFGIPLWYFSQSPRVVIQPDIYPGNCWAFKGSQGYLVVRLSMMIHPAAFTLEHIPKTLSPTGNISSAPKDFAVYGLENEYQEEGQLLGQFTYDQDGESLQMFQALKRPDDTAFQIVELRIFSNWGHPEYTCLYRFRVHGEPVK
UniProt Q66K14, sequence (Q66K14 whole entry, looked up): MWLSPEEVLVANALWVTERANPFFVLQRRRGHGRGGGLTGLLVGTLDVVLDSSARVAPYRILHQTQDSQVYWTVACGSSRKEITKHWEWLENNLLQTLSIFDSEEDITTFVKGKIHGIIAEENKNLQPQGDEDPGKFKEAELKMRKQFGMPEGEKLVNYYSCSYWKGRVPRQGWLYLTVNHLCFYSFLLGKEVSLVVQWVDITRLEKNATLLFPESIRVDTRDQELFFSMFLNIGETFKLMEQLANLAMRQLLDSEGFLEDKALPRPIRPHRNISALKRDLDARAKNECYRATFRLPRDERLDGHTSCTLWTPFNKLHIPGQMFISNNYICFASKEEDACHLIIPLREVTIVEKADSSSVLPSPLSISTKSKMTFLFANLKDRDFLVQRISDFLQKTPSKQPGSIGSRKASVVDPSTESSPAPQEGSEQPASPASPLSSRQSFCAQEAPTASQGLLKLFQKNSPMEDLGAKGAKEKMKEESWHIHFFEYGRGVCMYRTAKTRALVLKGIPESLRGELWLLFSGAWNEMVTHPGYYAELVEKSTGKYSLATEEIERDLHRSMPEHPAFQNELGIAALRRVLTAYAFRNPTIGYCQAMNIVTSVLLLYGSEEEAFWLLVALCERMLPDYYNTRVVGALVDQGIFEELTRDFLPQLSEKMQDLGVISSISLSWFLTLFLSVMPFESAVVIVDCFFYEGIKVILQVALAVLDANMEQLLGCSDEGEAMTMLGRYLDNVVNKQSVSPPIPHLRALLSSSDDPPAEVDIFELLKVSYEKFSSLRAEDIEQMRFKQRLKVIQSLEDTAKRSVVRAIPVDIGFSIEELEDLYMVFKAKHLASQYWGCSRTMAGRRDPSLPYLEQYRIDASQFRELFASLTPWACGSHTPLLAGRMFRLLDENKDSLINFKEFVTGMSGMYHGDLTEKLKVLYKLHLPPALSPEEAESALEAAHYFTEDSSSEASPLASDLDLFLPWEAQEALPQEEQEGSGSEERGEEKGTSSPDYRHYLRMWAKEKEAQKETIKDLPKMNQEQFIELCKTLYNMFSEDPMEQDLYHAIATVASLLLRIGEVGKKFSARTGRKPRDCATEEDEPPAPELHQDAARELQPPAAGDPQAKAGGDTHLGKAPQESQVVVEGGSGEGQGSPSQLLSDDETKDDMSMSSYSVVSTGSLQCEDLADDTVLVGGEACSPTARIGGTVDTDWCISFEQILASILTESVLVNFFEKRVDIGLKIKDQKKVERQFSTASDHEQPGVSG
UniProt Q8N1S5, sequence (Q8N1S5 whole entry, looked up): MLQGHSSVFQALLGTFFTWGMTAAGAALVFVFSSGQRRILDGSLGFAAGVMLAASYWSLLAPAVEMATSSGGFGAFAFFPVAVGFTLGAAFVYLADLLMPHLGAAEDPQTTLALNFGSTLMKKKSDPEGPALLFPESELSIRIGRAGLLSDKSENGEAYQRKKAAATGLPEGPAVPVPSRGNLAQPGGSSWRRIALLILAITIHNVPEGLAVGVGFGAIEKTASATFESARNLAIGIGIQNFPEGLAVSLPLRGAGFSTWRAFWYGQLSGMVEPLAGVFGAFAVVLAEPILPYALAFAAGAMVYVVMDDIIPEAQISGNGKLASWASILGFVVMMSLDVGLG
UniProt Q15527, sequence (Q15527 whole entry, looked up): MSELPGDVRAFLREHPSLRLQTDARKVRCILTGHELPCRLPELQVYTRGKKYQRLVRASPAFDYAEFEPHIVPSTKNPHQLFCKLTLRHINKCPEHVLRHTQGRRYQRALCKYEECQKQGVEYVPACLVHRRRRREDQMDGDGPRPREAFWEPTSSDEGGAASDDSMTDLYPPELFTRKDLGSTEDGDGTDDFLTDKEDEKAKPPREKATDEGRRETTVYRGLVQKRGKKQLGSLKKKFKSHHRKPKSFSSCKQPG

| Target | log2 fold change (saracatinib) | log2 fold change (sotrastaurin) | log2 fold change (alvocidib) | log2 fold change (Tubastatin A) | log2 fold change [1] | log2 fold change (defactinib) | log2 fold change (rucaparib) | log2 fold change [2] | log2 fold change (encorafenib) | log2 fold change [3] | log2 fold change [4] | log2 fold change (filanesib) | log2 fold change (zotarolimus) | log2 fold change (idasanutlin) | log2 fold change (alisertib) | log2 fold change [5] | log2 fold change (gefitinib) | log2 fold change [6] | log2 fold change (lapatinib) | log2 fold change (pictilisib) |
| --- | --- | --- | --- | --- | --- | --- | --- | --- | --- | --- | --- | --- | --- | --- | --- | --- | --- | --- | --- | --- |
| SRRM2 (UniProt Q9UQ35) | -0.026 | -0.048 | -0.412 (active) | 0.093 | -0.264 | -0.298 | 0.013 | -0.009 | -0.013 | 0.047 | 0.018 | 0.097 | 0.05 | 0.166 | -0.121 | -0.293 | 0.018 | 0.028 | 0.01 | 0.117 |
| TERF2IP (UniProt Q9NYB0) | 0.038 | -0.065 | -0.106 | 0.128 | 0.008 | -0.195 | -0.052 | -0.016 | -0.011 | -0.007 | -0.034 | 0.052 | 0.045 | 0.025 | -0.032 | -0.119 | 0.013 | 0.025 | -0.008 | -0.036 |
| SLC39A11 (UniProt Q8N1S5) | 0.098 | 0.127 | 0.02 | -0.164 | -0.223 | 0.074 | -0.518 (active) | -0.015 | -0.077 | -0.082 | -0.014 | -0.01 | -0.078 | -0.056 | -0.113 | -0.04 | 0.001 | 0.047 | -0.038 | -0.117 |
| SURF2 (UniProt Q15527) | 0.034 | -0.02 | 0 | 0.066 | -0.015 | -0.056 | -0.055 | -0.059 | -0.037 | -0.016 | 0.038 | 0.014 | 0.055 | 0.054 | -0.133 | 0.023 | 0.028 | -0.034 | 0.006 | -0.07 |
| SYNE2 isoform 2 (UniProt Q8WXH0) | -0.121 | -0.005 | 0.156 | 0.071 | -0.109 | 0.029 | -0.045 | 0.049 | -0.107 | -0.006 | 0.112 | 0.048 | -0.057 | -0.185 | -0.054 | 0.34 | 0.078 | -0.004 | -0.133 | 0.205 |
| TBC1D9B (UniProt Q66K14) | -0.023 | 0.077 | -0.059 | 0.063 | -0.07 | -0.064 | 0.009 | -0.01 | 0.065 | 0.027 | -0.037 | 0.151 | 0.042 | -0.003 | 0.03 | -0.026 | -0.072 | 0.03 | -0.031 | 0.068 |
| SURF1 (UniProt Q15526) | 0.034 | -0.084 | -0.078 | -0.03 | 0.026 | -0.012 | -0.083 | -0.092 | 0.017 | -0.105 | 0.053 | -0.032 | -0.008 | 0.025 | -0.098 | -0.004 | -0.055 | 0.083 | 0.058 | 0.051 |
| SNX1 (UniProt Q13596) | 0.006 | -0.006 | -0.084 | -0.021 | -0.112 | -0.036 | -0.023 | 0.028 | 0.024 | -0.026 | -0.021 | -0.182 | 0.042 | -0.013 | -0.003 | -0.063 | -0.165 | 0 | -0.027 | -0.205 |
| SUOX (UniProt P51687) | 0.02 | 0.013 | -0.047 | -0.031 | -0.01 | 0.031 | -0.037 | -0.022 | 0.001 | 0.042 | -0.321 | -0.014 | 0.02 | 0.013 | -0.014 | 0.088 | 0.007 | 0.022 | -0.088 | 0.158 |
| SLC25A39 (UniProt Q9BZJ4) | 0.107 | -0.076 | 0.134 | -0.18 | -0.118 | -0.044 | -0.01 | 0.015 | 0.005 | 0.041 | -0.069 | -0.255 | 0.073 | -0.115 | 0.123 | -0.49 | -0.344 | 0.224 | -0.044 | -0.072 |
| TIMM10 (UniProt P62072) | -0.058 | 0.018 | 0.08 | -0.027 | -0.015 | -0.073 | -0.062 | 0.039 | -0.013 | 0.002 | -0.043 | -0.038 | -0.023 | -0.019 | 0.01 | -0.12 | 0.015 | 0.03 | -0.026 | 0.008 |
| SUN1 isoform 9 (UniProt O94901) | -0.023 | -0.178 | 0 | -0.048 | -0.108 | 0.049 | 0.083 | -0.038 | -0.018 | -0.029 | -0.062 | 0.084 | 0.162 | 0.02 | -0.059 | -0.14 | -0.053 | 0.122 | 0.052 | -0.002 |
